# Where “and” joins values, the source holds several entries; their conditions need not be identical. Equal entries are not always repeated. Results filed as inconclusive are left out. Where a call stands in place of a potency, no number is given. More than one record can exist for a structure, and the calls need not agree. Calls of active or inactive are those of the source. Unless noted, the call rests on the fitted dose curve.
# Legend:
# [1] = qHTS assay to identify small molecule antagonists of the sonic hedgehog signaling (Shh) pathway (AID 1259369); further: nearly all actives have a fitted effect of over 45% in size; further: potency means the concentration at half of the fitted maximal effect
# Procedure, shortened: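 3T3Gli1-Luc, conditioned-medium-stimulated, 24hr cpd, 37C/5% CO2; Gli1-driven firefly Luc luminescence after 30min RT with luciferase reagent. Cells plated 4hr before cpd.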
# [2] = qHTS assay to identify small molecule agonists of the androgen receptor (AR) signaling pathway in the presence of an antagonist - cell viability counter screen (AID 1259379; active means well fitted curve in the direction sought with a large enough effect in the repeat runs; an effect the other way counts as inactive or inconclusive; further: nearly all actives have a fitted effect of over 25% in size; further: potency means the concentration at half of the fitted maximal effect)
# Procedure, shortened: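 Cells: MDA-kb2 (MMTV-luc, AR and GR elements), 3,000/well, 5 hr settle. Added: nilutamide 3.0uM final, then compounds (15 conc.). Incubation: 16 hr, 37C, no CO2. Read-out: CellTiter-Fluor, 1 hr, fluorescence.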
# [3] = qHTS assay to identify small molecule agonists of the estrogen receptor beta (ER-beta) signaling pathway - cell viability counter screen (AID 1259380; active means well fitted curve in the direction sought with a large enough effect in the repeat runs; an effect the other way counts as inactive or inconclusive; further: nearly all actives have a fitted effect of over 30% in size; further: potency means the concentration at half of the fitted maximal effect)
# Procedure, shortened: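 HEK293T ER-beta-UAS-bla; 2% CS-FBS; 6 hr pre-plate, 16 hr cpd at 37C/5% CO2; LiveBLAzer read first, then CellTiter-Glo 30 min RT, luminescence.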
# [4] = molecular target: Androgen receptor (Homo sapiens) (UniProt P10275); test: qHTS assay to identify small molecule agonists of the androgen receptor (AR) signaling pathway in the presence of an antagonist (AID 1259381); further: nearly all actives have a fitted effect of over 15% in size; further: potency means the concentration at half of the fitted maximal effect
# Chain of Androgen receptor (Homo sapiens) (P10275 whole entry, looked up): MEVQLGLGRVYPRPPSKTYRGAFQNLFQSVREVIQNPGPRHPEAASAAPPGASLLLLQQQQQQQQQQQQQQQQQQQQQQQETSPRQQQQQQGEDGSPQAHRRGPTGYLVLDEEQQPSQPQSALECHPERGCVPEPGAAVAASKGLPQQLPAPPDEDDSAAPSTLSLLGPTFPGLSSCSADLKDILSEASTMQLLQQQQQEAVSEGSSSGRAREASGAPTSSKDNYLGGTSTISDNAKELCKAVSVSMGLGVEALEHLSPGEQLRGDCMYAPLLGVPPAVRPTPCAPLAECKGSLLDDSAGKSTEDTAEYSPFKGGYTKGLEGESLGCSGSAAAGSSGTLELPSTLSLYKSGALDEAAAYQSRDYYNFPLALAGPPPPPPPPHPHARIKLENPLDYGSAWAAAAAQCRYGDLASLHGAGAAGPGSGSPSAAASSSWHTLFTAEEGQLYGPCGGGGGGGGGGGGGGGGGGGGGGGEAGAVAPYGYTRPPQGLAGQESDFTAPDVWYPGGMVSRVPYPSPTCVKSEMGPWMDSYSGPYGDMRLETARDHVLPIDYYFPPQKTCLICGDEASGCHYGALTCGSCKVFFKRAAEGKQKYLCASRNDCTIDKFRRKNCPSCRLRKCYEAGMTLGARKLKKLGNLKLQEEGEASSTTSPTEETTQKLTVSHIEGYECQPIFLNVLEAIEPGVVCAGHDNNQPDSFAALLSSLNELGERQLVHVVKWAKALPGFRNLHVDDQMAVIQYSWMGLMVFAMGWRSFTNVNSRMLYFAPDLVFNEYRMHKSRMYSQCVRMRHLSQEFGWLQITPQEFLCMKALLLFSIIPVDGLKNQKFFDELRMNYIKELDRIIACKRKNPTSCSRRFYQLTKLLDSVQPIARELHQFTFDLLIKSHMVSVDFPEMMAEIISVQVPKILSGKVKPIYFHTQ
# Procedure, shortened: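 MDA-kb2 cells, 3,000/well, rested 5hr at 37C/0% CO2 → nilutamide 3.0uM final or buffer → compounds, 15 conc. → 16hr at 37C → ONE-Glo, 30min RT → luminescence.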
# [5] = qHTS assay to identify small molecule antagonists of the estrogen receptor beta (ER-beta) signaling pathway - cell viability counter screen (AID 1259382; active means well fitted curve in the direction sought with a large enough effect in the repeat runs; an effect the other way counts as inactive or inconclusive; further: nearly all actives have a fitted effect of over 55% in size; further: potency means the concentration at half of the fitted maximal effect)
# Procedure, shortened: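 Cells: ER-beta-UAS-bla HEK293T, 2,000/well, 2% CS-FBS, 6 hr settle. Cpd + E2 (1nM final), 16 hr, 37C/5% CO2. Bla FRET substrate 2 hr RT, then CellTiter-Glo 30 min RT, luminescence.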
# [6] = qHTS assay to identify small molecule agonists or antagonists of the thyroid stimulating hormone receptor (TSHR) signaling pathway - wild type cell line counter screen (AID 1259384)
# Procedure, shortened: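 Wild-type Hek293 cells, 800/well, 18 h at 37C, then compound with Ro20-1724 for 30 min RT. cAMP by HTRF (cAMP-d2/anti-cAMP cryptate), 1 h RT, fluorescence read. 15 concentrations, triplicates.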
# [7] = molecular target: Thyrotropin receptor (Homo sapiens) (UniProt P16473); test: qHTS assay to identify small molecule antagonists of the thyroid stimulating hormone receptor (TSHR) signaling pathway (AID 1259385); further: nearly all actives have a fitted effect of over 20% in size; further: potency means the concentration at half of the fitted maximal effect
# Chain of Thyrotropin receptor (Homo sapiens) (P16473 whole entry, looked up): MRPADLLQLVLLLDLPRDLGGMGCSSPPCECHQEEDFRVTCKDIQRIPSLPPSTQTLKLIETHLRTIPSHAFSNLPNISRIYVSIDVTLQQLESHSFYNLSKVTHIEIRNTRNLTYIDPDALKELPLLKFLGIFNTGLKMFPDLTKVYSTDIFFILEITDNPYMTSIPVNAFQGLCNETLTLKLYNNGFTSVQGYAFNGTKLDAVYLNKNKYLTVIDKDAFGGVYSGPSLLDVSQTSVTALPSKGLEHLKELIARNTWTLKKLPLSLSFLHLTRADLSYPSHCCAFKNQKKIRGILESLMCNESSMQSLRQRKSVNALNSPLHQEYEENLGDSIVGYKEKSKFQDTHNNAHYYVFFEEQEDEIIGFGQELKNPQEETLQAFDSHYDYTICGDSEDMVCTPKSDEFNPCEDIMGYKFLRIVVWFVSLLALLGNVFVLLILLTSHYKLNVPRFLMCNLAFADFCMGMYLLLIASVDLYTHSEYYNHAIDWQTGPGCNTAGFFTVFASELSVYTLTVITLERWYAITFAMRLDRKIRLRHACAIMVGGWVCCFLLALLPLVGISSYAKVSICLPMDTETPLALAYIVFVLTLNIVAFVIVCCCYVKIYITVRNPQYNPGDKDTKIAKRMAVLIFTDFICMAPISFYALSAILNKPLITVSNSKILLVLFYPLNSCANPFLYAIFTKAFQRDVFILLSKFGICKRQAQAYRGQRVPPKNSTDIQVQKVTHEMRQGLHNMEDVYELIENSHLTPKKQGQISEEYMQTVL
# Procedure, shortened: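 TSHR-HEK293 cells (800/well) plated 18 h, then compounds with Ro20-1724 and TSH at 1.5 ng/mL final, 30 min at room temperature. cAMP quantified by HTRF (cAMP-d2/anti-cAMP-cryptate, 1 h); 15 concentrations in triplicate.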
# [8] = molecular target: Estrogen receptor (Homo sapiens) (UniProt P03372); test: qHTS assay to identify small molecule agonists of the estrogen receptor alpha (ER-alpha) signaling pathway in the presence of an antagonist (AID 1259383); further: nearly all actives have a fitted effect of over 15% in size; further: potency means the concentration at half of the fitted maximal effect
# Chain of Estrogen receptor (Homo sapiens) (P03372 whole entry, looked up): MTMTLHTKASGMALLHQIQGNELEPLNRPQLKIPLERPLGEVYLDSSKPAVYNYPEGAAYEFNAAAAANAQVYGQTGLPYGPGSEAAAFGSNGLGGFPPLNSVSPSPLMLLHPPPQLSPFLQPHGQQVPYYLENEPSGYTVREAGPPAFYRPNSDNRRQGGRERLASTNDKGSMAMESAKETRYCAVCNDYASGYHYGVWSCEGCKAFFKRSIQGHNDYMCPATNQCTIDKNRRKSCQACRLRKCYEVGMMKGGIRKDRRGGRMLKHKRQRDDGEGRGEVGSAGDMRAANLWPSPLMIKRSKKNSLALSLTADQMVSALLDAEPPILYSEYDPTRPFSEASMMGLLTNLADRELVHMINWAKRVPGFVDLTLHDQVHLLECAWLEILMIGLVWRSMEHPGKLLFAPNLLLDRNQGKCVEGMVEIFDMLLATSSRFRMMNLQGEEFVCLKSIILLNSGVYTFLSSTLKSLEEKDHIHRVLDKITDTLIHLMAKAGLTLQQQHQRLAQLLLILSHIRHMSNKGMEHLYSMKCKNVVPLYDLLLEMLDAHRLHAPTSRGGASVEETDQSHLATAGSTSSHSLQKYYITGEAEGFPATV
# Procedure, shortened: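 VM7Luc4E2, endog. ER-alpha + 4×ERE-luc; charcoal-stripped FBS, phenol red-free, 5 d; 24hr plating; +10.0nM ICI-182,780 (final); cpds 15 conc, 22hr, 37C/5% CO2; ONE-Glo luminescence.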
Compound,Potency [1],Potency [2],Potency [3],Potency [4],Potency [5],Potency [6],Potency [7],Potency [8]
Nc1ccc(Cl)cc1C(=O)c1ccccc1F,inactive,inactive,inactive,inactive,inactive,inactive,inactive,
ClC1=C(Cl)[C@]2(Cl)[C@H]3[C@H]([C@@H]4C=C[C@H]3C4)[C@@]1(Cl)C2(Cl)Cl,inactive,inactive,61.1 µM (active),,inactive,,inactive,inactive
O=C(NC(=O)c1c(F)cccc1F)Nc1ccc(Oc2ccc(C(F)(F)F)cc2Cl)cc1F,6.86 µM (active),68.6 µM (active),inactive,,inactive,,,
COc1c2c(cc3c1OCO3)CCN(C)C2,inactive,inactive,inactive,,inactive,inactive,inactive,inactive
[O]=[Cr](=[O])([OH])[O][Cr](=[O])(=[O])[OH],1.95 µM (active) and 2.16 µM (active),27.6 µM (active) and 54.4 µM (active),24.6 µM (active) and 54.4 µM (active),inactive,,,inactive,inactive
C[C@]12Cc3cn[nH]c3C[C@@H]1CC[C@@H]1[C@@H]2CC[C@@]2(C)[C@H]1CC[C@]2(C)O,13.3 µM (active),inactive,8.41 µM (active),,6.68 µM (active),inactive,inactive,
CC(Cc1ccc2c(c1)OCO2)NO (configuration not stated),inactive,inactive,inactive,,inactive,inactive,inactive,inactive
CCn1cc[n+](C)c1 (tested in a mixture with another compound),inactive,inactive,inactive,,inactive,,,
CCN1CCC2(CC1)COc1cc3c(cc12)N(C(=O)c1ccc(-c2ccc(-c4nnc(C)o4)cc2C)cc1)CC3,2 µM (active),63.3 µM (active),6.33 µM (active),inactive,11.2 µM (active),,63.3 µM (active),
CN1C(=O)[C@@H](NC(=O)c2cc3ccccc3[nH]2)N=C(c2ccccc2)c2ccccc21,inactive,inactive,inactive,,inactive,inactive,inactive,
CCN(CC)C(=S)S,5.49 µM (active) and 2.42 µM (active),inactive,6.08 µM (active) and 9.69 µM (active),,12.1 µM (active),inactive,inactive,inactive
COC(=O)c1cc(Oc2ccc(Cl)cc2Cl)ccc1[N+](=O)[O-],inactive,inactive,inactive,,inactive,inactive,,inactive
C[C@]12C/C(=C/O)C(=O)C[C@@H]1CC[C@@H]1[C@@H]2CC[C@@]2(C)[C@H]1CC[C@]2(C)O,15.5 µM (active),61.7 µM (active) and inactive,49 µM (active) and 26.6 µM (active),,49 µM (active),inactive,inactive,8.71 µM (active) and 21.1 µM (active)
CNC(=O)O/N=C(\C)C(C)S(C)(=O)=O (configuration not stated),282 µM (active),inactive,inactive,,inactive,inactive,inactive,
Clc1cc(Cl)c(-c2cc(Cl)c(Cl)cc2Cl)cc1Cl,inactive,inactive,inactive,,inactive,inactive,,
Nc1c(Cl)c(Cl)c(Cl)c(Cl)c1Cl,inactive,inactive,inactive,54.5 µM (active),inactive,inactive,inactive,
CC[C@H](C)[C@H]1O[C@]2(C=C[C@@H]1C)C[C@@H]1C[C@@H](C/C=C(\C)[C@@H](O[C@H]3C[C@H](OC)[C@@H](O[C@H]4C[C@H](OC)[C@@H](NC)[C@H](C)O4)[C@H](C)O3)[C@@H](C)/C=C/C=C3\CO[C@@H]4[C@H](O)C(C)=C[C@@H](C(=O)O1)[C@]34O)O2,3.06 µM (active),19.3 µM (active),9.69 µM (active),,21.7 µM (active),inactive,27.3 µM (active),inactive
CCCCn1cc[n+](C)c1 (tested in a mixture with another compound),inactive,inactive,inactive,,inactive,,,
CC(=O)[O][Sn]([c]1ccccc1)([c]1ccccc1)[c]1ccccc1,0.0545 µM (active),0.77 µM (active),0.137 µM (active),,0.137 µM (active),,19.3 µM (active),inactive
O.O.O.O.O.O.O.O=S(=O)([O-])[O-].[Co+2],inactive,inactive,inactive,,inactive,,,
O.O.O.O.O.O.O=S(=O)([O-])[O-].[Ni+2],inactive,inactive,inactive,,inactive,,,
ClC1=C(Cl)[C@]2(Cl)[C@@H]3[C@H]4C[C@H]([C@@H]5O[C@H]45)[C@@H]3[C@@]1(Cl)C2(Cl)Cl,24.3 µM (active),inactive,inactive,,inactive,inactive,inactive,inactive
O=P(Cl)(Cl)Cl,inactive,inactive,inactive,,inactive,,inactive,inactive
CCCCn1cc[n+](C)c1.[Cl][Fe-]([Cl])([Cl])[Cl],inactive,inactive,inactive,,inactive,,,
Nc1nc(N)c(N)c(N)n1,inactive,inactive,inactive,,inactive,,,
CC(=O)O.CC(=O)O.CC(=O)O.CC(=O)O.CC(=O)O.CC(=O)O.CC(=O)O.O.O.[Cr].[Cr].[Cr],inactive,inactive,inactive,,inactive,,,
